Source: PubChem BioAssay (NCI)
This is part of a sample that, as a whole, favours compounds with a hit. Of some 79,000 tested, about 15% had one in any assay. Activity calls are given as the source filed them. Cut-off read from the data, not from the text of the source: active = growth inhibition above about 70%; inactive = the rest.

Tests used:
[1] = NCI Yeast Anticancer Drug Screen. Data for the mec2-1 strain (AID 157); conditions: S. cerevisiae mec2-1 strain, stronger effect = higher value
Outline: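 Growth inhibition is read against vehicle-treated controls after compound exposure of the mec2-1 yeast strain, which is defective in DNA damage repair or cell cycle control.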

[2] = NCI Yeast Anticancer Drug Screen. Data for the rad14 strain (AID 159);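 note: 0% = growth of vehicle-treated control cultures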; conditions: S. cerevisiae rad14 strain growth inhibition, stronger effect = higher value
Outline: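 Growth inhibition vs vehicle controls; genetically altered yeast strain (DNA damage repair defect) treated with test compounds.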

[3] = NCI Yeast Anticancer Drug Screen. Data for the sgs1 mgt1 strain (AID 161);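 note: 0% = growth of cultures given vehicle only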; conditions: S. cerevisiae sgs1 mgt1 strain, stronger effect = higher value
Outline: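 Compounds are added to genetically altered yeast, and growth is compared with cultures given vehicle alone to give percent inhibition.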

[4] = NCI Yeast Anticancer Drug Screen. Data for the CLN2oe strain (AID 163);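 note: 0% = growth of vehicle-only control cultures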; conditions: S. cerevisiae CLN2oe strain, stronger effect = higher value
Outline: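 Compound-treated yeast; growth vs vehicle ctrl = % inhibition. Genetically altered strain (cell-cycle control).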

[5] = NCI Yeast Anticancer Drug Screen. Data for the cln2 rad14 strain (AID 165);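 note: 0% = growth equal to vehicle treated cultures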; conditions: S. cerevisiae cln2 rad14 strain, stronger effect = higher value
Outline: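 Growth inhibition, relative to vehicle-treated controls, is the read-out. The test organism is a yeast strain with defined genetic alterations, cln2 rad14.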

[6] = NCI Yeast Anticancer Drug Screen. Data for the bub3 strain (AID 167); conditions: S. cerevisiae bub3 mutant strain, stronger effect = higher value
Outline: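 Readout: yeast growth inhibition, expressed relative to vehicle-only wells. The test organism is a mutant strain from a panel with lesions in DNA repair or checkpoint genes.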

[7] = NCI Yeast Anticancer Drug Screen. Data for the wt2 strain (AID 169);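 note: 0% = growth of vehicle-treated yeast cultures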; conditions: S. cerevisiae wt2 strain growth inhibition, stronger effect = higher value
Outline: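 Compound exposure of yeast; growth compared with vehicle controls; inhibition reported.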

[8] = NCI Yeast Anticancer Drug Screen. Data for the mlh1 strain (AID 171);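 note: 0% = growth of vehicle-treated control cultures of the same strain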; conditions: S. cerevisiae mlh1 strain growth inhibition, stronger effect = higher value
Outline: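 Compounds are applied to a genetically altered yeast strain, and its growth is compared with that of vehicle-treated cultures to give percent inhibition.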

[9] = NCI Yeast Anticancer Drug Screen. Data for the sgs1 strain (AID 173);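 note: 0% = growth of vehicle-only control cultures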; conditions: S. cerevisiae sgs1 mutant, stronger effect = higher value
Outline: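 Compounds applied to genetically altered yeast; growth compared with vehicle-treated cultures to give % inhibition.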

[10] = NCI Yeast Anticancer Drug Screen. Data for the mlh1 rad18 strain (AID 175); conditions: S. cerevisiae mlh1 rad18 strain growth inhibition, stronger effect = higher value
Outline: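 Cells of a genetically altered yeast strain, deficient in DNA damage repair, were treated with compound. Their growth was then compared with that of vehicle-treated cultures to give inhibition.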

[11] = NCI Yeast Anticancer Drug Screen. Data for the rad18 strain (AID 177); conditions: S. cerevisiae rad18 mutant growth inhibition, stronger effect = higher value
Outline: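 Compounds are applied to a repair-deficient yeast strain, and growth is compared with that of vehicle-treated cultures to give percent inhibition.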

[12] = NCI Yeast Anticancer Drug Screen. Data for the rad52 strain (AID 147);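 note: 0% = growth of vehicle-treated control cultures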; conditions: S. cerevisiae rad52 mutant growth inhibition, stronger effect = higher value
Outline: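 DNA repair-defective yeast; compound exposure; growth scored against vehicle controls.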

[13] = NCI Yeast Anticancer Drug Screen. Data for the wt1 strain (AID 149);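 note: 0% = growth of vehicle-treated wt1 cultures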; conditions: S. cerevisiae wt1 strain (SPY 50644) growth inhibition, stronger effect = higher value
Outline: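 Growth inhibition read against vehicle controls after compound exposure of the wt1 yeast strain.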

[14] = NCI Yeast Anticancer Drug Screen. Data for the rad50EPP+ strain (AID 151);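 note: 0% = growth of vehicle-treated control cultures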; conditions: S. cerevisiae rad50 mutant strain, stronger effect = higher value
Outline: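 rad50EPP+ yeast treated with test compounds. Readout: growth vs vehicle control.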

[15] = NCI Yeast Anticancer Drug Screen. Data for the mgt1 strain (AID 153); conditions: S. cerevisiae mgt1 mutant growth inhibition, stronger effect = higher value
Outline: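 Growth inhibition relative to vehicle controls was scored for the mgt1 yeast strain after compound exposure.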

[16] = NCI Yeast Anticancer Drug Screen. Data for the rad50 strain (AID 155);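 note: 0% = growth of vehicle-only cultures of the same strain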; conditions: S. cerevisiae rad50 strain growth inhibition, stronger effect = higher value
Outline: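 Readout: growth inhibition relative to vehicle-treated cultures. Compound exposure was carried out in a genetically defined yeast strain deficient in DNA damage repair.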

[17] = at 5.0 µM (retest, dose inferred, filed as 0.5)
[18] = at 50.0 µM (retest, dose inferred, filed as 5.0)

Measured: growth inhibition

CC(C)CCCC(C)C1CCC2C3CCC4=CC(=O)/C(=C\O)CC4(C)C3CCC12C (centres undefined)
inactive: [1]; [17] 3% | [1]; at 11.0 µM -7% | [1]; at 33.0 µM -2% | [1]; [18] 45% | [1]; at 50.0 µM 6.2% | [1]; at 100.0 µM 22% | [2]; at 1.2 µM 1% | [2]; at 3.7 µM 2% | [2]; at 11.0 µM 3% | [2]; at 33.0 µM 7% | [2]; at 100.0 µM 20% | [3]; [17] 7% | [3]; [18] 48% | [3]; at 50.0 µM 14.9% | [4]; at 1.2 µM -3% | [4]; at 3.7 µM -5% | [4]; at 11.0 µM -10% | [4]; at 33.0 µM -18% | [4]; at 100.0 µM 2% | [5]; [17] 0% | [5]; [18] 26% | [5]; at 50.0 µM 48.5% | [6]; at 1.2 µM 4% | [6]; at 3.7 µM -1% | [6]; [17] 6% | [6]; at 11.0 µM -10% | [6]; at 33.0 µM -9% | [6]; [18] 54% | [6]; at 50.0 µM 47.8% | [6]; at 100.0 µM 21% | [7]; at 1.2 µM 2% | [7]; at 3.7 µM 0% | [7]; at 11.0 µM 2% | [7]; at 33.0 µM 1% | [7]; at 100.0 µM 10% | [8]; at 1.2 µM -1% | [8]; at 3.7 µM -2% | [8]; at 11.0 µM -3% | [8]; at 33.0 µM -2% | [8]; at 100.0 µM 15% | [9]; at 1.2 µM 0% | [9]; at 3.7 µM -1% | [9]; at 11.0 µM -1% | [9]; at 33.0 µM 3% | [9]; at 100.0 µM 29% | [10]; [17] 2% | [10]; [18] 52% | [10]; at 50.0 µM 26.1% | [11]; at 1.2 µM 3% | [11]; at 3.7 µM 3% | [11]; at 11.0 µM 2% | [11]; at 33.0 µM 6% | [11]; at 100.0 µM 28%

O=[N+]([O-])c1cc(S(=O)(=O)Nc2ccccc2)ccc1Nc1ccccc1
inactive: [12]; at 1.2 µM 0% | [12]; at 3.7 µM 13% | [13]; at 1.2 µM -16% | [13]; at 3.7 µM -19% | [14]; at 1.2 µM 2% | [14]; at 3.7 µM 2% | [14]; at 11.0 µM 23% | [14]; at 33.0 µM 19% | [14]; at 100.0 µM 3% | [15]; at 1.2 µM -18% | [15]; at 3.7 µM 11% | [16]; at 1.2 µM 11% | [16]; at 3.7 µM 28% | [16]; [17] 51% | [1]; at 1.2 µM 18% | [1]; at 3.7 µM 19% | [1]; [17] 39% | [2]; at 1.2 µM -26% | [2]; at 3.7 µM -29% | [3]; [17] 2% | [4]; at 1.2 µM 14% | [4]; at 3.7 µM -1% | [5]; [17] 68% | [6]; at 1.2 µM 15% | [6]; at 3.7 µM 40% | [6]; [17] -7% | [7]; at 1.2 µM -28% | [7]; at 3.7 µM -18% | [8]; at 1.2 µM -26% | [8]; at 3.7 µM -15% | [9]; at 1.2 µM 0% | [9]; at 3.7 µM -8% | [10]; [17] 33% | [11]; at 1.2 µM -3% | [11]; at 3.7 µM 18%
active: [12]; at 11.0 µM 95% | [12]; at 33.0 µM 91% | [12]; at 100.0 µM 76% | [13]; at 11.0 µM 94% | [13]; at 33.0 µM 91% | [13]; at 100.0 µM 81% | [15]; at 11.0 µM 89% | [15]; at 33.0 µM 92% | [15]; at 100.0 µM 82% | [16]; at 11.0 µM 93% | [16]; at 33.0 µM 89% | [16]; [18] 94% | [16]; at 50.0 µM 80% | [16]; at 100.0 µM 75% | [1]; at 11.0 µM 93% | [1]; at 33.0 µM 89% | [1]; [18] 96% | [1]; at 50.0 µM 81.2% | [1]; at 100.0 µM 78% | [2]; at 11.0 µM 89% | [2]; at 33.0 µM 89% | [2]; at 100.0 µM 77% | [3]; [18] 91% | [3]; at 50.0 µM 85.5% | [4]; at 11.0 µM 94% | [4]; at 33.0 µM 89% | [4]; at 100.0 µM 76% | [5]; [18] 91% | [5]; at 50.0 µM 80.2% | [6]; at 11.0 µM 94% | [6]; at 33.0 µM 91% | [6]; [18] 86% | [6]; at 50.0 µM 76.2% | [6]; at 100.0 µM 76% | [7]; at 11.0 µM 92% | [7]; at 33.0 µM 92% | [7]; at 100.0 µM 83% | [8]; at 11.0 µM 90% | [8]; at 33.0 µM 91% | [8]; at 100.0 µM 79% | [9]; at 11.0 µM 91% | [9]; at 33.0 µM 91% | [9]; at 100.0 µM 83% | [10]; [18] 98% | [10]; at 50.0 µM 77.7% | [11]; at 11.0 µM 95% | [11]; at 33.0 µM 91% | [11]; at 100.0 µM 79%

N#CNC(N)=Nc1cc2ccccc2c2ccccc12
inactive: [12]; at 1.2 µM 34% | [12]; at 3.7 µM 60% | [13]; at 1.2 µM 3% | [13]; at 3.7 µM 25% | [13]; at 11.0 µM 61% | [14]; at 1.2 µM 8% | [14]; at 3.7 µM 16% | [14]; at 11.0 µM 61% | [15]; at 1.2 µM 27% | [15]; at 3.7 µM 40% | [16]; at 1.2 µM 45% | [16]; at 3.7 µM 69% | [16]; [17] 60% | [1]; at 1.2 µM 24% | [1]; at 3.7 µM 32% | [1]; [17] 48% | [1]; at 11.0 µM 58% | [1]; at 50.0 µM 67.1% | [2]; at 1.2 µM 36% | [2]; at 3.7 µM 53% | [3]; [17] 57% | [4]; at 1.2 µM 38% | [4]; at 3.7 µM 46% | [4]; at 11.0 µM 68% | [5]; [17] 55% | [6]; at 1.2 µM 34% | [6]; at 3.7 µM 32% | [6]; [17] 40% | [6]; at 11.0 µM 67% | [7]; at 1.2 µM 17% | [7]; at 3.7 µM 12% | [7]; at 11.0 µM 62% | [8]; at 1.2 µM 31% | [8]; at 3.7 µM 50% | [9]; at 1.2 µM 20% | [9]; at 3.7 µM 58% | [10]; [17] 54% | [11]; at 1.2 µM 21% | [11]; at 3.7 µM 34%
active: [12]; at 11.0 µM 88% | [12]; at 33.0 µM 95% | [12]; at 100.0 µM 92% | [13]; at 33.0 µM 87% | [13]; at 100.0 µM 90% | [14]; at 33.0 µM 82% | [14]; at 100.0 µM 79% | [15]; at 11.0 µM 71% | [15]; at 33.0 µM 88% | [15]; at 100.0 µM 92% | [16]; at 11.0 µM 90% | [16]; at 33.0 µM 96% | [16]; [18] 97% | [16]; at 50.0 µM 89.5% | [16]; at 100.0 µM 90% | [1]; at 33.0 µM 78% | [1]; [18] 96% | [1]; at 100.0 µM 82% | [2]; at 11.0 µM 85% | [2]; at 33.0 µM 95% | [2]; at 100.0 µM 93% | [3]; [18] 96% | [3]; at 50.0 µM 78.8% | [4]; at 33.0 µM 83% | [4]; at 100.0 µM 84% | [5]; [18] 90% | [5]; at 50.0 µM 91.3% | [6]; at 33.0 µM 87% | [6]; [18] 96% | [6]; at 50.0 µM 92.2% | [6]; at 100.0 µM 93% | [7]; at 33.0 µM 89% | [7]; at 100.0 µM 89% | [8]; at 11.0 µM 78% | [8]; at 33.0 µM 92% | [8]; at 100.0 µM 91% | [9]; at 11.0 µM 87% | [9]; at 33.0 µM 96% | [9]; at 100.0 µM 96% | [10]; [18] 97% | [10]; at 50.0 µM 85.7% | [11]; at 11.0 µM 78% | [11]; at 33.0 µM 94% | [11]; at 100.0 µM 92%
